Compound activity from PubChem.
The list is not random: actives were taken first. Their share in the collection is about 2.4%.
D2 ag-1 – agonists of human D2 dopamine receptor (beta-arrestin); P14416; DiscoveRx PathHunter D2 beta-arrestin, luminescence, 90 min; 100% = 57 uM dopamine signal; activation, % (concentration not given with the values); actives 0.084% (n = 360,000); AID 624465; in the data active = activation above about 40%; inconclusive = between about 15% and that limit
Target sequence (P14416 whole entry, looked up): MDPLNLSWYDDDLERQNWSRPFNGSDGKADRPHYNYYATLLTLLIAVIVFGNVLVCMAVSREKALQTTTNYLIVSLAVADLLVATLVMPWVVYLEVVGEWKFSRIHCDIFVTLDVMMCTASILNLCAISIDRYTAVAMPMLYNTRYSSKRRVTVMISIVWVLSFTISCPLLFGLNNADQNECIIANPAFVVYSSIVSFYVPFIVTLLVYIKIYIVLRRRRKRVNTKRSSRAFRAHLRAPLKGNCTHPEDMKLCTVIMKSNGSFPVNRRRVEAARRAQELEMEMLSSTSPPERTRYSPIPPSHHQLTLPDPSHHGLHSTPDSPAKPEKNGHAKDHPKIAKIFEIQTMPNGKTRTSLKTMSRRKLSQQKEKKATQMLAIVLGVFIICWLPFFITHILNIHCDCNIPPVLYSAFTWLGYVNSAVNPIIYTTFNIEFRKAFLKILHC
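Agonist mode: compounds alone added to overnight-plated D2 PathHunter cells for 90 min at 37 C, with 57 uM final dopamine (EC100) defining full response. Beta-arrestin recruitment detected by chemiluminescent reagent, read after 1 h at ambient temperature.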
D2 antagonist – antagonizes the human D2 dopamine receptor; P14416; HEK293 TREx D2 cells, calcium flux, dopamine EC80; inhibition, % at 10 µM; actives 2% (n = 340,000); AID 485344; in the data active = inhibition above about 30%; inactive = below that, where a call was filed; note: 0% is about no effect
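Cells plated overnight at 30 C with tetracycline; no-wash calcium dye, 30–90 min RT; 10 s baseline; compound pinned; 180 s read; EC80 dopamine added; another 180 s read.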
D2 ag-2 – agonists of human D2 dopamine receptor; actives 0.53% (n = 340,000); AID 485358; activation, % at 2 µM; P14416; HEK293 T-REx D2 cells, calcium flux agonist mode;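 active = activation over 3 SD above normal in the single-dose calcium agonist read, cut at about 30% in these data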; note: 0% is about no effect
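Agonism scored from kinetic calcium signal (1 read/sec, 180 s) following compound pin transfer, after a 10 s baseline. Cells: HEK293 Trex line expressing inducible D2 receptor coupled to calcium, dye-loaded after overnight culture at 30 C.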
D2 PAM-1 – positively modulates the human D2 dopamine receptor allosterically; P14416; HEK293 T-REx D2, calcium flux, EC20 dopamine potentiation; potentiation, % at 10 µM; actives 0.34% (n = 340,000); AID 485347;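 active = potentiation over 3 SD above the plate norm, cut at about 30% in these data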; note: 0% is about no effect
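Potentiation of an EC20 dopamine calcium response measured kinetically over 180 s, after a preceding 180 s compound-only read flagging agonists. Cells: inducible Hek293 Trex D2 line, 4000/well, cultured overnight at 30 C before dye loading.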
D2 PAM-2 – potentiates the human D2 dopamine receptor allosterically; P14416; DiscoveRx D2 beta-arrestin cells, luminescence, 90 min; 100% = 57 uM dopamine signal; potentiation, % (concentration not given with the values); actives 0.23% (n = 360,000); AID 624464; in the data active = potentiation above about 50%; inconclusive = mostly about 30% to 49%
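PathHunter beta-arrestin assay in DiscoveRx D2 cells. Compounds were added with an EC20 of dopamine (50 nM final) for 90 min at 37 deg C. Luminescence was read 1 h after detection reagent, with 57 uM dopamine as the EC100 control.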
The depositor's hits bear a star; ? = inconclusive; nt = not tested or not shown.

SMILES	D2 ag-1	D2 antagonist	D2 ag-2	D2 PAM-1	D2 PAM-2
O=c1[nH]c2ccccc2n1C1CCN(C(c2cc3ccccc3o2)c2nnnn2Cc2ccccc2)CC1 (stereo not drawn)	2.2	nt	nt	nt	58.3*
Cc1ccccc1OCC(=O)N1CCN(CCc2ccccn2)CC1	nt	nt	1.3	-11.5	nt
Clc1ccc(C(OCCN2CCCCC2)c2ccccc2)cc1 (stereo not drawn)	-6.5	42.7*	-0.2	-20.0	-0.5
CCn1c(O)c(C=Nc2ccc(N3CCOCC3)cc2)c(=O)n(CC)c1=S	0.2	13.5	35.5*	-1.7	12.1
COc1ccc(F)cc1C(=O)C1CCCN(Cc2cnc(C)s2)C1 (stereo not drawn)	-2.3	17.0	0.5	-18.2	-5.1
OCCN1C2CCC1CC(O)(c1ccc(F)cc1)C2 (stereo not drawn)	-2.2	48.2*	1.1	-19.3	-38.5
COC(=O)C1=C(c2ccc(-c3ccccc3)c(F)c2)C[C@@H]2CC[C@H]1N2C(=O)NC1Cc2ccccc2C1	-7.6	38.4*	0.7	-11.1	-16.2
O=C1CN=C(c2ccccc2Cl)c2cc(Cl)ccc2N1Cc1cccc(Cl)c1	nt	nt	0.8	12.4	nt
Cc1ccc(Cn2cccc(C(=O)Nc3nc4ccc(C)cc4s3)c2=O)cc1	nt	nt	-0.4	10.2	nt
Cn1c(=O)n(C)c2cc(CNCCc3ccc(F)cc3)ccc21	nt	nt	1.8	-9.5	nt
CC1(C)CSC(=NCc2ccccc2)N1	-2.5	55.7*	73.3*	-17.2	-8.0
CN1CC(C(=O)c2ccc(F)cc2)C(c2c(F)cccc2Cl)C1 (stereo not drawn)	-3.1	4.6	0.4	-12.4	-23.9
CCN1CCN(c2ccc(N)c(C)c2)CC1	-1.9	49.4*	0.0	-9.1	-12.4
CCCc1nc(SC)ncc1C(=O)Nc1ccc(Cl)cc1C(=O)c1ccccc1	nt	nt	-0.7	nt	nt
COC(=O)C1C=C2c3cccc4[nH]cc(c34)CC2N(C)C1 (stereo not drawn)	nt	61.9*	79.5*	-29.8	nt
Cc1[nH]c2ccccc2c1CN1CCCCC1	-2.0	nt	nt	nt	-20.7
CC[C@H]1C2C[C@H]3[C@@H]4N(C)c5ccccc5C45C[C@H](C2[C@H]5O)N3[C@@H]1O (stereo partly drawn)	-2.0	35.8*	0.6	-9.6	-25.7
CSc1ccc(/C=C/c2nc3ccccc3c(=O)n2-c2cccc(Cl)c2C)cc1	nt	nt	0.9	-6.2	nt
O=C(COC(=O)Cc1ccccc1)Nc1nnc(-c2ccccc2)o1	1.6	30.6*	0.2	-11.3	-65.6
Cn1c(=O)n(C)c2cc(CNCCc3ccccc3)ccc21	nt	nt	2.6	nt	nt
CCN1/C(=C/C=C/C2=[N+](CC)c3ccccc3C2(C)C)C(C)(C)c2ccccc21	-4.7	nt	nt	nt	-50.3
Oc1ccc(C[C@H]2NCCc3cc(O)c(O)cc32)cc1O	6.9	84.8*	5.4	-37.3	-22.4
CCN1CC=C(c2c[nH]c3ccccc23)CC1	-2.6	82.7*	0.5	-21.0	-38.0
CCCSc1nc2ccccc2c(=O)n1-c1ccccc1OC	nt	nt	-0.7	4.4	nt
COc1ccc(NC(=O)CN2C(=O)C(C)N=C(c3ccccc3F)c3cc(Cl)ccc32)c(OC)c1 (stereo not drawn)	nt	nt	-0.1	0.3	nt
SMILES	D2 ag-1	D2 antagonist	D2 ag-2	D2 PAM-1	D2 PAM-2
Nc1c(C(=O)Nc2ccc(OC(F)(F)F)cc2)sc2nc3c(cc12)N1CCC3CC1	nt	nt	0.4	-3.3	nt
Cc1nnc(NC(=O)c2cccn(Cc3ccc(Cl)cc3)c2=O)s1	nt	nt	1.2	-4.1	nt
O=[N+]([O-])c1cccc(CN2CC=C(c3ccc(F)cc3)CC2)c1	-3.9	72.6*	-1.7	-20.8	-4.3
O=C(C[N+]12CCC(CC1)C(CO)C2)c1ccc([N+](=O)[O-])cc1 (stereo not drawn)	-3.2	8.1	0.6	1.0	2.3
CN1CCN(c2ccc([N+](=O)[O-])c(N)c2)CC1	-4.8	-1.1	0.0	-10.4	-18.6
NCCc1c[nH]c2ccccc12	-7.2	-13.9	-0.1	-6.3	-60.0
CC(=O)NC1CC2CCC(C1)N2 (stereo not drawn)	-0.2	12.1	0.4	36.2*	-12.8
COC(=O)C(O)(c1ccc(NC(=S)NC(=O)c2ccc(Cl)cc2Cl)c(C)c1)C(F)(F)F (stereo not drawn)	-14.2	5.5	19.8	-7.9	-5.8
O=c1[nH]c2ccccc2n1C1CCN(C(c2ccnc3ccccc23)c2nnnn2-c2ccc3c(c2)OCCO3)CC1 (stereo not drawn)	?	nt	nt	nt	50.4*
COc1ccc(C)cc1NC(=O)c1cccn(Cc2cccc([N+](=O)[O-])c2)c1=O	nt	nt	nt	-9.8	nt
COc1cccc(CN2CC=C(c3ccc(F)cc3)CC2)c1	0.9	72.4*	2.6	-23.0	-11.8
CCCC1=Nc2cc(C(=O)NCCCN(CC)CC)ccc2Sc2ccccc21	nt	nt	1.1	-13.2	nt
CCn1c(CN2CCN(C)CC2)nc2ccccc21	nt	nt	-0.1	nt	nt
COC(=O)C1=C(c2ccc(F)cc2OCc2ccccc2)C[C@@H]2CC[C@H]1N2C(=O)NC1CCN(Cc2ccccc2)CC1	-4.1	25.6	-0.1	-18.8	-17.0
Cc1cc(C)cc(NC(=O)CN2C(=O)CN=C(c3ccccc3)c3cc(Cl)ccc32)c1	nt	nt	0.0	-9.3	nt
N#Cc1cc2c(nc1SCC(=O)Nc1ccc(Cl)c(C(F)(F)F)c1)C1CCN2CC1	nt	nt	0.6	18.2	nt
CC(C)N1CCOC(c2ccc(O)c(O)c2)C1 (stereo not drawn)	83.0*	nt	nt	nt	59.7*
CC(=O)N1CN2CN(C1)CN(C(C)=O)C2	-1.3	-8.7	2.0	34.3*	0.1
COc1ccc(F)cc1C(=O)C1CCCN(Cc2ccc(O)cc2)C1 (stereo not drawn)	-3.0	71.7*	-0.1	-21.8	-13.5
Cc1cccc(CN2C(=O)CN=C(c3ccccc3)c3cc(Cl)ccc32)c1	nt	nt	0.8	-1.5	nt
COc1ccc(/C=C/c2nc3ccccc3c(=O)n2-c2ccc(C)cc2)cc1O	nt	nt	0.1	nt	nt
CSc1ncc(C(=O)Nc2ccc(Cl)cc2C(=O)c2ccccc2)c(C)n1	nt	nt	-1.1	-0.7	nt
